# Screens as filed in PubChem.
# Hits are enriched below; roughly 9% of the tested compounds scored in any of these assays.
# LMNA splice mod: changes lamin A minigene splicing in HeLa cells; HeLa LMNA splicing GFP/RFP minigene ratio, 48 h; Potency, µM (series often up to 46.1 µM), actives largely listed as inhibitors; hit rate 0.01% among 200,000; AID 1487; active = well fitted inhibition curve with a large enough effect in the signal ratio, with a control signal flat, not every such curve was filed as active; inconclusive = small, poorly fitted or top-dose-only effect, or effect the other way, or a change in a side signal; the % refers to the signal ratio
#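 S3 HeLa stable clones carrying a lamin A-EGFP splicing minigene plus DsRed2 were seeded at 600 cells/well in Opti-MEM with 2% FBS, pin-dosed and incubated 48 h at 37°C. Acumen cytometry (488 nm) gave the GFP/RFP total-intensity ratio.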
# HPGD block: blocks human HPGD enzyme activity; P15428; purified HPGD, NADH fluorescence kinetic, PGE2 substrate; Potency, µM, hits mostly inhibitors; hit rate 4.3% among 150,000; AID 894; active = well fitted inhibition curve with a large enough effect, not every such curve was filed as active; inconclusive = small, poorly fitted or top-dose-only effect, or another doubt; inactive = no such curve, though single readings can be large or run the other way
# Target sequence (P15428 whole entry, looked up): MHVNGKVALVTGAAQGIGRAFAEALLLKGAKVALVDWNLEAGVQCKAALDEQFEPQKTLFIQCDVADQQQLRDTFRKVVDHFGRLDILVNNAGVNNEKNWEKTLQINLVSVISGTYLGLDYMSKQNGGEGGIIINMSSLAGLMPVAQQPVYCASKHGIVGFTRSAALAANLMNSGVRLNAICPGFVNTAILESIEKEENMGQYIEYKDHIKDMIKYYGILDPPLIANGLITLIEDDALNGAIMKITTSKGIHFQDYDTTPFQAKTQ
#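 NADH formation kinetics: reaction with 30 uM PGE2 and 1 mM NAD+ (final), 20 nM enzyme, Tris-HCl pH 8 with Tween 20, after 15 min compound preincubation at room temperature. Fluorescence change, last versus first of five reads.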
# HTT cytoprotect: protects HTT-Q103 PC12 cells, measured by ATP; PC12 HTT-Q103 induced, cytoprotection, ATP luminescence, 40 h; Potency, µM (highest dose often 56.4 µM), actives largely listed as activators; hit rate 0.14% among 230,000; also: nearly all actives have a fitted effect of over 45% in size
#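 PC12 cells stably carrying ecdysone-inducible Htt exon 1 (Q103)–GFP were induced with 100 nM tebufenozide (final) alongside library compounds in a dose series. Cytoprotection was scored as retained ATP by ATPlite luminescence.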
# ALDH1A1 inh: blocks purified human ALDH1A1 activity; Purified ALDH1A1, NADH fluorescence, propionaldehyde substrate; Potency, µM (titrated, usually from 75.3 µM), actives largely listed as inhibitors; hit rate 7.3% among 220,000; AID 1030; active = well fitted inhibition curve with a large enough effect, not every such curve was filed as active; inconclusive = small, poorly fitted or top-dose-only effect, or another doubt; inactive = no such curve, though single readings can be large or run the other way
# HttQ103 aggreg: inhibitors of mutant huntingtin aggregate formation in PC12 cells; PC12 HttQ103-GFP aggregates, Acumen cytometry, 40 h; Potency, µM (top dose mostly 46.1 µM), usual class: inhibitors; hit rate 1.1% among 220,000; AID 1688; also: nearly all actives have a fitted effect of over 60% in size
#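 Aggregate formation scored by laser-scanning cytometer (488 excitation, 500–530 emission) in lysed PC12 cells expressing Q103-GFP after 100 nM tebufenozide induction; library tested in dose series, with ATPLite reagent added in the multiplex.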
# Luc counter: blocks Kinase-Glo luciferase, a counter-screen artifact. Kinase-Glo luciferase, ATP luminescence, 8 min. Potency, µM (series often up to 38.3 µM), hits mostly inhibitors. hit rate 0.28% among 200,000. AID 1379; also: nearly all actives have a fitted effect of over 60% in size
#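 Compound is pinned into ATP-containing buffer (10 uM ATP, imidazole pH 7.2, 7 mM MgCl2). Kinase-Glo luciferase reagent is then added. Light output is recorded following an 8-min room-temperature incubation.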
# Numbers stand for hits; . = inactive; ? = inconclusive; / = not tested or not shown; [ ] = dose if it differs, or a comment. Unless noted, calls follow the shape of the dose curve; as a rule, active = well fitted curve in the direction sought with a large enough effect; inconclusive = small, poorly fitted or top-dose-only effect, or another doubt; inactive = no such curve, though single readings can be large; an effect the other way counts as inactive or inconclusive.
SMILES,LMNA splice mod,HPGD block,HTT cytoprotect,ALDH1A1 inh,HttQ103 aggreg,Luc counter
COc1ccc(-c2[nH]ncc2CN(C)CCc2c(C)n[nH]c2C)c(F)c1,/,/,.,10µM,.,.
CCOC(=O)c1c(N)sc2c1CCC(C)C2 (stereo not given),?,?,.[10 µM],13µM,.,.
O=C(O)CS(=O)CC(=O)Nc1cccc(C(F)(F)F)c1 (stereo not given),/,/,.,1.8µM,.,.
O=C(c1ccccc1)N1CCN(CC#Cc2ccccc2)CC1,?,.,.[0.074 µM],.,.,.
CCn1ncc(NC(=O)Nc2cccc(C(F)(F)F)c2)c1C(N)=O,.,.,.[0.074 µM],.,.,.
CCOC(=O)c1cc(C#N)c(=S)[nH]c1C,/,/,.,3.55µM,.,.
Clc1ccc(OCCCCSc2ncccn2)cc1,.,.,.,.,.,.
NC(=O)c1ccc(N2CCN(c3ccc(O)cc3)CC2)c([N+](=O)[O-])c1,?,/,.[10 µM],16µM,.,.
O=C(Nc1ccccc1-c1ccccc1)c1cccc([N+](=O)[O-])c1,.,.,.,7.9µM,.,.
CN(CCCNS(=O)(=O)c1cccc2cccnc12)Cc1ccccc1,.,.,.,14µM,.,.
Cc1[nH]c2ccccc2c1NC(=O)CN1CCN(Cc2ccc3c(c2)OCO3)CC1,.,.,.[0.074 µM],.,.,.
S=c1nc[nH]c2c1ncn2Cc1ccco1,/,.,.[10 µM],.[13.5 µM],/,.[7.66 µM]
Cc1[nH]nc(SCC(=O)N2CCCCC2)c1[N+](=O)[O-],.,28µM,.,?,.,.
COc1ccc(Nc2nc(NCc3ccco3)nc(N/N=C/c3ccccc3F)n2)cc1,.,.,.[1.9 µM],?,.,.
Cc1cc(C)n2nc(SCC(=O)NCc3ccco3)nc2n1,?,.,.,.,.,.
O=[N+]([O-])c1ccc(C=Nc2ccc(Cl)c([N+](=O)[O-])c2)s1,?,/,.[1.9 µM],14µM,.[9.22 µM],.
CN(CCC#N)C(=O)COC(=O)c1nn(-c2ccccc2)c(=O)c2ccccc12,.,/,.[10 µM],.,.,.
CCOC(=O)CC(C(=O)OCC)P(=O)(c1ccccc1)c1ccccc1 (stereo not given),.,.,.,10µM,.,.
O=C(Cc1cn2ccsc2n1)Nc1cccc2cnccc12,.,.,.,.,.,.
O=C(N/N=C/C1C(c2ccccc2)C1(Cl)Cl)c1cccc(Br)c1 (stereo not given),.,.,.,11µM,.,.
COCCOC(=O)C1=C(C)OC(N)=C(C#N)C1c1cc2cccc(C)c2nc1Cl (stereo not given),/,/,/,?,/,.
O=C(c1ccc(N2CCCC2=O)cc1)N1CCOCC1,.,22µM,.[10 µM],.,.,.
CCCCc1nnc(NC(=O)C2CCCO2)s1 (stereo not given),.,.,.,?,.,.
COCCNc1ncnc2ccc(-c3c(C)noc3C)cc12,2.82µM,/,.,?,/,/
COc1nc(N(c2ccccc2)c2ccccc2)nc(-n2ccnc2)n1,?,.,.,1.4µM,?,.
SMILES,LMNA splice mod,HPGD block,HTT cytoprotect,ALDH1A1 inh,HttQ103 aggreg,Luc counter
CCOC(=O)C1=C(N)n2c(s/c(=C\c3cccnc3)c2=O)=C(C#N)C1c1cccnc1 (stereo not given),/,/,.[0.074 µM],/,/,/
Cc1ccc(S(=O)(=O)NCCCCCC(=O)Nc2ccccc2C)cc1,.,.,/,3.98µM,.,.
COc1cc(C2C(C(C)=O)=C(O)C(=O)N2CCc2ccc(OC)c(OC)c2)ccc1O (stereo not given),.,.,.,.,.,.
CC(C)CCOC(=O)/C(=C/c1ccco1)NC(=O)/C=C/c1ccccc1,.,.,.,?,?,.
CC1Cc2nc(SCC(=O)Nc3ccc4c(c3)OCO4)n(CCc3ccccc3)c(=O)c2S1 (stereo not given),.,.,.,.,.,.
CCOC(=O)CSc1nc(N)c(C#N)c(-c2ccc(OC)cc2)c1C#N,.,/,.,?,.,/
O=C(CCC(=O)OCC(F)(F)C(F)F)Nc1ccc(F)cc1F,.,.,.[10 µM],.,.,.
C=C1C(=O)C=C2CN(C(=O)c3ccccc3)[C@@](Cc3ccc(OC)cc3)(C(=O)OC)[C@@H]12,/,7.1µM,.,?,/,.
Cn1ccnc1/C(=N\NC(=O)c1ccc(O)cc1)c1cccc([N+](=O)[O-])c1,/,/,.[10 µM],/,.[9.22 µM],/
